The results in this text go back to PubChem BioAssay AID1851 (National Center for Advancing Translational Sciences (NCATS), 2009).

Structures are written as SMILES. In all, about 16,000 compounds went through this assay and about 5,700 (36%) were called active. Inconclusive results (about 24%) are left out. The list shows a part of the results. A number with no mark means an inactive call. Calls come from the whole dose curve; as a rule, active = well fitted curve in the direction sought with a large enough effect; inconclusive = small, poorly fitted or top-dose-only effect, or effect the other way; inactive = no such curve, though single readings can be large or run the other way.
% is set by controls: 0 for no effect and ±100 for the full control effect.

The target in this experiment is Cytochrome P450 1A2 (Homo sapiens) (UniProt P05177). The experiment can be described thus: Cytochrome panel assay with activity outcomes. The settings on record: recombinant CYP, pro-luciferin dealkylation, luminescence, p450-cyp1a2; series mostly up to 57.1 µM; activity, negative = inhibition: at the top concentration.
Chain of Cytochrome P450 1A2 (Homo sapiens) (P05177 whole entry, looked up): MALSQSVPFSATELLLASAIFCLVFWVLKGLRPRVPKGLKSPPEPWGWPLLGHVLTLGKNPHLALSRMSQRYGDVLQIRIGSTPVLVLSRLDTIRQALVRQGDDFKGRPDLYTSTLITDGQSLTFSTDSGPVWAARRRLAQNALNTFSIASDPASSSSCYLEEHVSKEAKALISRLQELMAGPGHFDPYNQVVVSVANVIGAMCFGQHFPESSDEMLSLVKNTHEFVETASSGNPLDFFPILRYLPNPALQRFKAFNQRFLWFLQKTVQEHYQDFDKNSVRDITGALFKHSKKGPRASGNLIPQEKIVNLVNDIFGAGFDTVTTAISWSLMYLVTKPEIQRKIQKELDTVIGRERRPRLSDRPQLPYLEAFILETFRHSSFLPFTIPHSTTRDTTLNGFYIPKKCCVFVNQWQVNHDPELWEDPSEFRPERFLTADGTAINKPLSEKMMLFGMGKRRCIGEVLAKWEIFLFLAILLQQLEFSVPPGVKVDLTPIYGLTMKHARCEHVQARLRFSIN
In the case of `C/C(=N\Nc1ccc([N+](=O)[O-])cc1)c1cccc(N)c1`, the concentration at half-maximal activity (AC50) – broadly, the midpoint of the concentration-response curve, whichever way the signal moves – was 1.26 µM (active).
`COC(=O)[C@@]1(Cc2ccc(OC)cc2)[C@@H]2C(=CC(=O)[C@H]2CC(=O)C(=O)N2CCCC2)CN1C(=O)c1ccccc1`: the “activity, negative = inhibition” value was -15.6%.
On to `COC(=O)[C@@H]1CC[C@H](C)[C@@H](c2ccc(C)cc2)N1C(=O)c1ccc(/C=N\OC[C@@H](O)[C@H]2O[C@H]3OC(C)(C)O[C@H]3[C@@H]2O)cc1`, for which the activity, negative = inhibition is -5.97% [at 11.4 µM].
Take `Cc1ccc(NC(=O)N/C=C/c2ccco2)cc1C`: the AC50 was 7.08 µM (active).
Regarding `O=C(c1ccccc1Nc1ccc(SC(F)F)cc1)N1CCCCC1`, the AC50 is 14.1 µM (active).
For `CSc1cccc(NC(=O)Nc2ccc(Cl)cc2)c1`, the AC50 was 5.01 µM (active).
`N#C[C@H]1CN[C@H](N)N[C@@H]1N`: the activity, negative = inhibition is -11.6% [at 2.29 µM].
For the compound `O=C(Nc1cccn(Cc2ccc(F)cc2)c1=O)NC1CCCCC1`, the concentration at half-maximal activity (AC50) is 22.4 µM (active).
In the case of `COc1ccc2nc(C)cc(SCC(=O)Nc3c(C)cc(C)cc3C)c2c1`, the “activity, negative = inhibition” value is -12.6%.
Take `CC(C)NC(=O)N1CC[C@@]2(CCCN(C(=O)c3csnn3)C2)C1`: the “activity, negative = inhibition” value is -3.33%.
In the case of `COc1cc2c(CCNC(C)=O)c[nH]c2cc1Cl`, the AC50 is 0.126 µM (active).
Turning to `COCCNC(=O)COc1ccc(OCCNC[C@@H](O)COc2ccccc2)cc1`, the “activity, negative = inhibition” value was -35.6%.
`C[C@H](CN(C)C)C(O)(c1ccccc1)c1ccccc1`: the activity, negative = inhibition was 5.76% [at 11.4 µM].
Same read-out and setting: then `CCN(CC)S(=O)(=O)c1ccc(C(=O)Nc2ncn(Cc3ccccc3)n2)cc1`, with -10.7%.
For `CN(CCCNC(=O)c1ccc(/C=N/O)nc1)CCCN(C)Cc1ccccc1`, the “activity, negative = inhibition” value was 2.39%.
Consider `O=C(Nc1ccccc1N1CCOCC1)c1cnccn1`, for which the AC50 was 4.47 µM (active).
As for `O=c1c(Cc2ccccc2)c(O)nc2n1CCS2`, the “activity, negative = inhibition” value was -10.2%.
For the compound `CC(=O)NCCNc1ncncc1-c1ccccc1CN(C)C`, the AC50 is 25.1 µM (active).
Consider `COc1cc(/C=C(/NC(=O)c2ccccc2Cl)C(=O)O)cc(OC)c1OC`, for which the “activity, negative = inhibition” value is -2.92%.
In the case of `O=C(O)C1CCN(c2ncccn2)CC1`, the “activity, negative = inhibition” value was -15.9%.
As for `CC(C)(C)CC(C)(C)c1ccc(O)c(C[N+](C)(C)[O-])c1`, the activity, negative = inhibition was -17.9% [at 2.29 µM].
Take `CCc1ccc(NC(=O)CS(=O)CC(=O)NCCCc2ccccc2)cc1` (stereo unspecified): the “activity, negative = inhibition” value was -19.7%.
Turning to `NC(=S)NCCC[C@@H](N)C(=O)O`, the “activity, negative = inhibition” value is -14.7%.
Take `CC(=O)C1=C(O)C=C(c2ccco2)CC1c1ccco1` (stereo unspecified): the AC50 was 5.01 µM (active).
As to `c1ccc(CN2c3ccccc3-c3nc4ccccc4n3C2c2ccccn2)cc1` (stereo unspecified), the AC50 is 4.47 µM (active).
For `CC(=O)Nc1ccc2nc(C3CCCCC3)[nH]c2c1`, the “activity, negative = inhibition” value is -30%.
Regarding `COCCNc1ncnc2ccc(-c3cccnc3)cc12`, the AC50 is 0.2 µM (active).
Regarding `CCOC(=O)Nc1ccc2c(c1)N(C(=O)CCN1CCOCC1)c1ccccc1S2`, the activity, negative = inhibition was -7.96% [at 25.6 µM].
Consider `COc1cccc(-n2ccnc2SCC(=O)Nc2nccs2)c1`, for which the AC50 is 1.26 µM (active).
Consider `O=C1CSC2(CCN(CCCN3c4ccccc4Sc4ccc(Cl)cc43)CC2)N1`, for which the AC50 was 3.16 µM (active).
The same measure, in the same setting: then `Cc1ccccc1Cn1nc(C)c(NC(=O)c2sc3ccccc3c2Cl)c1C`, with 2.24 µM (active).
